Source: PubChem
Most compounds without a hit are left out; they make up all but 17% or so of the library.
TGFb SMAD3 inh – inhibitors of TGF-b signaling. 410,000 compounds, 1.2% hits. Potency, µM (top dose mostly 46.1 µM), for inactives: at the highest dose activity, negative = inhibition, usual class: inhibitors. HepG2 CAGA-GFP TGF-b/SMAD3 reporter, GFP fluorescence, 18 h; TGF-beta stimulated, 500 pg/mL final; note: % is set by controls: 0 for no effect and ±100 for the full control effect; nearly all actives have a fitted effect of over 65% in size
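First, reporter cells (HEPG2 CAGA-GFP) rested 2 h at 37 degrees C. Next, compounds were pinned in and TGF-beta added to 500 pg/mL final. After 18 h, GFP was imaged per cell and summed per well.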
TDP1 cell noCPT – qHTS for Inhibitors of human tyrosyl-DNA phosphodiesterase 1 (TDP1): qHTS in cells in absence of CPT; DT40 Tdp1-/- hTDP1 cells, no CPT, ATP luminescence, 48 h; Potency, µM (titrated, usually from 46.2 µM), inactives show top-dose activity change, negative = growth inhibition, most hits filed as inhibitors; 420,000 compounds, 15% hits; note: % is set by controls: 0 for no effect and ±100 for the full control effect; nearly all actives have a fitted effect of over 55% in size
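Growth of hTDP1-complemented DT40 Tdp1-knockout cells is measured by ATP luminescence after at least 48 hr compound exposure at 37 °C, with DMSO substituting for the 20 nM CPT used in the parallel screen.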
HepG2 viability – HepG2 cytotoxicity, counter-screen for TGF-b inhibitors; HepG2 CAGA-GFP viability, ATP luminescence, 18 h; 410,000 compounds, 0.76% hits; Potency, µM (series often up to 46.1 µM), for the others: at the top dose activity change, negative = cytotoxicity, most hits filed as cytotoxic
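CellTiter-Glo luminescence gave cytotoxicity after 18 hours at 37 degrees C. The cells were HepG2 CAGA-GFP in 1% FBS DMEM, stimulated with 500 pg/mL TGF-beta after compound addition. %Activity was normalised to no-cell wells (complete cell-killing) and DMSO (no toxicity), and curves were fitted and classified.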
HT1080NT lethal – kills 2HG-producing HT-1080-NT fibrosarcoma cells; HT-1080-NT fibrosarcoma viability, CellTiter-Glo ATP luminescence, 48 h; Potency, µM (doses to about 46.1 µM), for the others: at the top dose activity, negative = less viability, hits mostly cytotoxic; 360,000 compounds, 1.6% hits; AID 686970;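 note: NT is the 2HG producing partner of a matched IDH1 knockdown line; 0% = DMSO-treated cells and -100% = media-only wells without cells; nearly all actives have a fitted effect of over 55% in size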
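Luminescent CellTiter-Glo readout after 48 hours of compound exposure at 37 degrees C defined viability of HT-1080-NT cells. Activity was normalized to DMSO wells and cell-free media wells; concentration-response curves were fitted and assigned curve classes.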
HT1080 IDH1KD tx – HT-1080 IDH1 knockdown cell toxicity (counter line) | AID 686971 | 360,000 compounds, 2% hits | Potency, µM (titrated, usually from 46.1 µM), inactives show at the highest dose activity, negative = toxicity, usual class: cytotoxic | HT-1080 IDH1 knockdown viability, ATP luminescence, 48 h;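 note: 0% = DMSO wells and -100% = cell-free medium wells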
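Viability of IDH1-knockdown HT-1080 fibrosarcoma cells was assessed by CellTiter-Glo after 48 h at 37 °C with titrated compound; concentration-effect curves were classified by fit quality and response size.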
DT40 TDP1 CPT – DT40-hTDP1 cell growth loss with CPT; chicken DT40 Tdp1-/-;hTDP1 cells + 20 nM CPT, ATP luminescence, 48 h; Potency, µM (highest dose often 46.2 µM), without a hit: top-dose activity change, negative = growth inhibition, actives largely listed as inhibitors; 420,000 compounds, 12% hits; AID 686979; note: % is set by controls: 0 for no effect and ±100 for the full control effect; nearly all actives have a fitted effect of over 55% in size
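Chicken DT40 Tdp1-/- cells complemented with human TDP1, 400 cells/well, exposed to compounds plus 20 nM camptothecin for at least 48 h at 37 C; viability read as ATP content by CellTiter-Glo luminescence.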
Numbers without * were called inactive; u = inconclusive; x = no result shown; [ ] = dose if it differs, or a comment. Calls come from the whole dose curve; as a rule, active = well fitted curve in the direction sought with a large enough effect; inconclusive = small, poorly fitted or top-dose-only effect, or another doubt; inactive = no such curve, though single readings can be large; an effect the other way counts as inactive or inconclusive. Potency is the fitted concentration of half-maximal effect.

SMILES | TGFb SMAD3 inh | TDP1 cell noCPT | HepG2 viability | HT1080NT lethal | HT1080 IDH1KD tx | DT40 TDP1 CPT
Clc1cccc(CNc2ccn3nc(-c4cccc(Cl)c4)cc3n2)c1 | u | u | -64% | u | u | u
C/C(=N\Nc1ccccn1)c1ccc2c(c1)OCO2 | 3% | u | -25% | -2% | 2% | 18µM*
CC(NC(=O)c1ccco1)C(=O)N1CCN(c2cccc(C(F)(F)F)c2)CC1 (configuration not stated) | -1% | 10µM* | -3% | -10%[9.24 µM] | -3% | 13µM*
Nc1c(NCCN2CCOCC2)c2ccccc2oc1=O | -3% | 9.2µM* | 9% | 1% | 2% | 5.2µM*
O=C(Nc1ccc2c(c1)OCO2)c1cc(-c2ccc(Cl)cc2)on1 | -5% | u | -5% | x | x | u
CCCCN1C2CCCC1CC(NC(=O)c1cccc(Cl)c1)C2 (configuration not stated) | -3% | 23µM* | -39% | 12% | -3% | u
N=C(SC1CC(=O)N(c2ccc(F)cc2)C1=O)N1N=C(c2ccccc2)CC1c1ccccc1 (configuration not stated) | -1% | u | 5% | 1% | 0% | 16µM*
CCCCN(C=O)c1c(CC)nc2c(OCCOc3ccccc3)cccn12 | u | 21µM* | -43% | -17% | -17% | u
Cc1cnc(C)c(Nc2nc(C(N)Cc3ccc(F)cc3)cs2)n1 (configuration not stated) | u | u | -107% | 21µM* | u | 26µM*
CN(CC(=O)Nc1ccccc1Br)C(=O)c1ccccc1-c1nc2ccccc2s1 | 21% | -11% | -3% | -2% | -5% | -21%
CC(=O)c1c(N2CCN(C)CC2)nc(=S)n(Cc2ccccc2)c1C | -3% | 9% | -6% | -1% | 4% | -7%
CC(C)Cc1nnc(NC(=O)CCC(=O)N2CCN(c3ccc([N+](=O)[O-])cc3)CC2)s1 | u | 18µM* | -1% | u | -3% | 15µM*
Nc1cc(C(=O)N2CCN(c3ccc([N+](=O)[O-])cc3)CC2)ccc1N1CC2CC(C1)c1cccc(=O)n1C2 (configuration not stated) | -5% | -6% | -13% | -14% | -9% | -5%
CCCCC[C@@H](C)N1C[C@H](COCc2ccccc2)Oc2cc(N3CCC[C@@H]3COC)ccc2S1(=O)=O | x | 15µM* | x | 2% | -4% | u
COc1ccc(N(CC(=O)Nc2ccc(OC)c(Cl)c2)S(=O)(=O)c2c(C)noc2C)cc1 | -18% | 21µM* | -24% | -17% | -21% | 21µM*
CCn1c(SCc2nc3scc(-c4ccccc4)c3c(=O)[nH]2)nnc1-c1cccs1 | u | 21µM* | -1% | u | u | 21µM*
COc1ccc(Oc2ncc3nc(-c4ccccc4)c(=O)n(CCC#N)c3n2)cc1 | x | u | x | x | x | 18%
CCC(Sc1nc2cc3c(cc2c(=O)n1Cc1ccco1)OCO3)C(=O)Nc1cccc(OC)c1 (configuration not stated) | -15% | u | 0% | -18% | -29% | u
COc1ccccc1NC(=O)c1c(N=Cc2c(O)ccc3ccccc23)cnn1C | -15% | 6.5µM* | -13% | 8.2µM* | 5.8µM* | 8.2µM*
CCOc1ccc(OCC)c(NC(=O)C2CCCN(c3nc(C)cc(C)n3)C2)c1 (configuration not stated) | -7% | 21µM* | -24% | 12%[9.24 µM] | u | 23µM*
Fc1ccccc1CNc1ccc(Cl)cc1 | 3% | -15% | -20% | 3% | -20% | -22%
COc1ccc(S(=O)(=O)NCC2CCCN(C(=O)CCSC)C2)cc1 (configuration not stated) | 5% | -23% | -2% | -7% | 3% | -10%
CC(Oc1ccccc1)C(=O)NNS(=O)(=O)c1ccc([N+](=O)[O-])cc1 (configuration not stated) | -2% | 10% | 4% | 10% | 4% | 13%
COc1ccc(OC)c(NC(=O)Cc2coc3ccc4ccccc4c23)c1 | u | 13µM* | -4% | -27% | -21% | u
O=[N+]([O-])c1cccc(S(=O)(=O)NCCc2ccccc2)c1 | -8% | -1% | -5% | 7% | 7% | -4%
SMILES | TGFb SMAD3 inh | TDP1 cell noCPT | HepG2 viability | HT1080NT lethal | HT1080 IDH1KD tx | DT40 TDP1 CPT
OCCCNc1ncnc2c1ncn2[C@H]1CN(Cc2ccc3c(c2)OCO3)C[C@@H](CO)O1 | 12% | -3% | -19% | 13% | 2% | u
c1ccc(-c2c[nH]c3[n+]2CCCCC3)cc1 | -11% | 9.2µM* | 0% | -1% | -5%[9.24 µM] | -29%
Cc1cnc(C)c(-c2ccc(O)c(CN3CCN(C=O)CC3)c2)n1 | x | 9% | x | x | x | 11%
CCOc1ccc(Nc2cc(=O)oc3ccccc23)cc1 | -17% | 18µM* | -4% | -26% | -24% | 10µM*
COc1cc(C(=O)Nc2cc(C)c(O)c(-c3nc4ccccc4s3)c2)cc(OC)c1OC | 1% | -2% | -6% | x | x | -8%
COC(C(=O)Nc1c(F)cccc1F)c1ccccc1 (configuration not stated) | -9% | -3% | -13% | -6% | -5% | 5%
c1ccc(Nc2scc(-c3ccccc3)[n+]2Cc2ccco2)cc1 | u | 23µM* | -26% | u | -1% | 16µM*
C1COCCNCCOCCOCCOCCN1 | 0% | -11% | -4% | -1% | -1% | 3%
CC(=O)c1cccc(NC(=S)NCc2ccccc2)c1 | 9% | -15% | 3% | 9% | 4% | -3%
Cc1ccc2ccccc2[n+]1[O-] | -1% | -5% | 4% | x | x | -4%
Cc1ccc2ncc3c(-c4ccc(F)cc4)nn(-c4cccc(F)c4)c3c2c1 | 6% | -2% | -8% | x | x | 0%
C[C@H](CO)N1C[C@H](C)[C@@H](CN(C)Cc2ccncc2)OCc2cnnn2CCCC1=O | -26% | -8% | -43% | u | 0% | -5%
CC(C)CC1C(=O)N(Cc2cn(CCC3OCCCO3)nn2)CCS(=O)(=O)N1Cc1ccc(-c2ccc(Cl)nc2)cc1 (configuration not stated) | 5% | 21µM* | -7% | -15% | -17% | u
COC(=O)c1cccc(C(=O)N2CCCC(CCC(=O)N(C)CCc3ccccn3)C2)c1 (configuration not stated) | 0% | 9% | -1% | 13% | 5% | -21%
